Sampled rows, rich in hits. Any-hit rate of the full collection: about 4.1%.
GRIN3A LBD mod – modulates the human NR3A ligand-binding domain; NR3A LBD differential scanning fluorimetry, Tm shift; 0% = protein alone, 100% = glycine-bound protein; Tm shift relative to glycine control, % at 25 µM; 2.5% of 340,000 active; AID 1259313;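 active = melting temperature shift of at least 10% of the positive control shift, at one fixed dose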
FAS-TE inh – inhibitors of human fatty acid synthase thioesterase domain. P49327. recombinant FAS-TE, OMFH fluorogenic substrate, fluorescence endpoint. inhibition, % at 15 µM. 0.67% of 360,000 active;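 active = compounds whose normalised, plate-corrected inhibition of enzyme fluorescence in the single-dose primary screen is 50% or more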;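 also: 0% = DMSO with enzyme and 100% = substrate without enzyme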
Target sequence (P49327 whole entry, looked up, the tested form may be a part): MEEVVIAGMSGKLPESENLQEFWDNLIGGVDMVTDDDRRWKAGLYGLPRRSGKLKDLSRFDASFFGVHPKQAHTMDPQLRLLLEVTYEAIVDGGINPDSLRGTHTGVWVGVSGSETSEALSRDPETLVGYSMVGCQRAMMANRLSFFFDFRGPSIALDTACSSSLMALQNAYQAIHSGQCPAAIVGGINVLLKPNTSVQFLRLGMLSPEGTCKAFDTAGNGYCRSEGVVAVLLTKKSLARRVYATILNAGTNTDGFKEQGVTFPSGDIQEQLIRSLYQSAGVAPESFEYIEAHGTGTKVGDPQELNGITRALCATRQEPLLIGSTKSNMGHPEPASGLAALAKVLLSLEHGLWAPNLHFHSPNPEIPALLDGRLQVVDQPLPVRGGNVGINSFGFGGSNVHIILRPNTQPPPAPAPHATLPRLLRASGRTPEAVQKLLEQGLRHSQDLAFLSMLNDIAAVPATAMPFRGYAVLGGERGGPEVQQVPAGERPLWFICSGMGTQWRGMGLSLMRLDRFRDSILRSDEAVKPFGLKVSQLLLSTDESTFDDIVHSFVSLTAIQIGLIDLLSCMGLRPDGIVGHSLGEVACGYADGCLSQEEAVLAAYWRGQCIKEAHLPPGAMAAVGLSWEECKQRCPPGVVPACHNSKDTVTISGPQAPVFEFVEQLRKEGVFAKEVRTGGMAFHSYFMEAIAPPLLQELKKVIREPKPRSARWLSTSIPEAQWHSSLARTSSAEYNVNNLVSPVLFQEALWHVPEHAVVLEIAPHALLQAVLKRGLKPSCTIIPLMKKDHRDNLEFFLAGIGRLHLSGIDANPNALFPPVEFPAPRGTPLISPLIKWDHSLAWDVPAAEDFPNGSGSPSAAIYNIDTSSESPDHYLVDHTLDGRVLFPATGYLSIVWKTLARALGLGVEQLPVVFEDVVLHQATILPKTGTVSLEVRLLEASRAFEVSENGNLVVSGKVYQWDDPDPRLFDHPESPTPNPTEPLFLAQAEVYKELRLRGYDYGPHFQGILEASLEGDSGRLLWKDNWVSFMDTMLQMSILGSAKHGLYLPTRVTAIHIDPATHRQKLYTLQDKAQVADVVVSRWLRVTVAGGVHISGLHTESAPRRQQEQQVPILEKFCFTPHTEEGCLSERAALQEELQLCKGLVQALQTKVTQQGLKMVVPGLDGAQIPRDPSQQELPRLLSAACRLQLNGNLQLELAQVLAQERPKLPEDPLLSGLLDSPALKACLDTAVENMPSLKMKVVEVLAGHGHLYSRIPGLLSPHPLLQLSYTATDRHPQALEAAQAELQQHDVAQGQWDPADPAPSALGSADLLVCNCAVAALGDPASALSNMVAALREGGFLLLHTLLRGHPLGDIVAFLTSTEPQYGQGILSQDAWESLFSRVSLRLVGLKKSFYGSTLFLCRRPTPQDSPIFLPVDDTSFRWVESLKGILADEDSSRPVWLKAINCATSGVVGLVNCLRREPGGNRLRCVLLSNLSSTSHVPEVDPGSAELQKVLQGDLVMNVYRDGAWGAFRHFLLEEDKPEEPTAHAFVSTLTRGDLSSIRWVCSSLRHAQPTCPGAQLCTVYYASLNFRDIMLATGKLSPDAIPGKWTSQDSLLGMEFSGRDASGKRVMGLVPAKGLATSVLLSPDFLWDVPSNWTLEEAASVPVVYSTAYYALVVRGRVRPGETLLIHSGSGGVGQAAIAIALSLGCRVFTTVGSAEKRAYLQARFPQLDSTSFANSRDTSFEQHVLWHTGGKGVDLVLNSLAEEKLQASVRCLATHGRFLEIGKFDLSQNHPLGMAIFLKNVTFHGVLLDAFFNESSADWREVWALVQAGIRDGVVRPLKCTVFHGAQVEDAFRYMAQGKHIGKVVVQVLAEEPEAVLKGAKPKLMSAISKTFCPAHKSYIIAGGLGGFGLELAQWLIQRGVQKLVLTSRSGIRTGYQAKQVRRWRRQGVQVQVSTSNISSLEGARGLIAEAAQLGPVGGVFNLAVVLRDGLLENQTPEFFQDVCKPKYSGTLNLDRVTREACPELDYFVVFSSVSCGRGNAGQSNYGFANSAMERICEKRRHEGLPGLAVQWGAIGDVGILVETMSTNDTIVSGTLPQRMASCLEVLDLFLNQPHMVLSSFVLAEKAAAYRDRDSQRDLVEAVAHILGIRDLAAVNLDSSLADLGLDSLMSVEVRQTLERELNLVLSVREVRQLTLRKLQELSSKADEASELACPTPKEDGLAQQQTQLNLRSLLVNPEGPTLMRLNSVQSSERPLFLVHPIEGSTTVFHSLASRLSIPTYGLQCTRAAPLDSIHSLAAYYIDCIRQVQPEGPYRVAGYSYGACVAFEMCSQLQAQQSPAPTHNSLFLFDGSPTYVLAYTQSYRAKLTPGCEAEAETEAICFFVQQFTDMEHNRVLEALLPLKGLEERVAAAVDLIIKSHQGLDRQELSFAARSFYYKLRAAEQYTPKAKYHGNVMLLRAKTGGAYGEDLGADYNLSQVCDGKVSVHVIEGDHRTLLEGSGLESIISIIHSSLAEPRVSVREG
p-CIP stab down – compounds decreasing mouse p/CIP protein stability; F442A p/CIP-EGFP cells, EGFP fluorescence, 16 h; decrease of EGFP signal, % at 10 µM; 0.01% of 290,000 active; AID 1984;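 active = EGFP signal decrease of at least 30% at 10 µM or well 3 SD below plate mean, unless failing retest; inactive = the rest, including hits failing retest or dose response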
MPTP inh – permeability transition pore inhibition; isolated mouse mitochondria, Ca2+ swelling absorbance, 30 min; inhibition, % at 10 µM; 1.4% of 360,000 active; AID 602449;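 active = inhibition of 50% or more, scaled per plate between neutral and stimulator controls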;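 also: 0% = DMSO wells given calcium and 100% = 1 mM EGTA wells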
beta cell repl – MIN6 beta-cell proliferation induction | proliferation, % at 10 µM | 0.29% of 330,000 active | MIN6 cells proliferation, ATPlite luminescence, 48 h; cells starved in 0.2% serum; 100% = growth in 10% serum;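 active = compounds whose signal lies at least 3.5 SD above the mean of all wells on their plate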;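 also: 0% = DMSO-treated cells in low-serum medium and 100% = 10% serum control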
MPTP counter – mitochondrial membrane potential, counter-screen | shares compounds with MPTP inh | isolated mitochondria, Rhodamine 123 fluorescence | inhibition, % at 10 µM | 78% of 5,000 active | AID 624504; in the data active = inhibition above about 22%;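 also: 0% = DMSO vehicle and 100% = positive control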
MPTP swell DR – dose response confirmation of mitochondrial permeability transition pore inhibitors | shares compounds with MPTP inh | isolated mitochondria swelling, absorbance | IC50, µM | 58% of 780 active; in the data active = IC50 below about 20 µM
MPTP cs DR – MPTP inhibitor counter-screen activity, dose response; shares compounds with MPTP inh; isolated mitochondria counterscreen, fluorescence read-out; IC50, µM; 49% of 780 active; AID 651564; in the data active = IC50 below about 80 µM
* = called active by the depositor; i = inactive; . = no result given.

SMILES | GRIN3A LBD mod | FAS-TE inh | p-CIP stab down | MPTP inh | beta cell repl | MPTP counter | others
O=C(NCc1ccccc1)c1cc(C2CCCN(C(=O)c3ccccc3)C2)on1 (stereo not given) | . | -9 | . | 0 | . | .
CCn1cc(C(=O)NCCCN2CCCC(C)C2)c(=O)c2cc(S(=O)(=O)N(C)C3CCCCC3)ccc21 (stereo not given) | -1 | -6 | 1 | 0 | -4 | .
COc1cc(CNCCO)ccc1OCC(=O)Nc1ccc(Br)cc1 | -2 | -5 | -14 | 59* | -2 | -10 | MPTP swell DR=i;MPTP cs DR=>80
COc1cccc(N/C(SCc2ccccc2C)=C(/C#N)C(=O)NCc2cccs2)c1 | 4 | 30 | -2 | 1 | -3 | .
CC(C)c1cccc(C(C)C)c1NC(=O)COC(=O)c1ccc2c(c1)S(=O)(=O)c1ccccc1C2=O | -2 | -6 | 2 | 1 | 0 | .
COCCCN1C(=O)c2[nH]nc(-c3cc(C)cc(C)c3O)c2C1c1ccc(O)c(OC)c1 (stereo not given) | -3 | -72 | -6 | 2 | -2 | .
Cc1cccc2sc(NC(=O)CSc3nc4ccccc4o3)nc12 | 6 | 20 | 1 | 70* | -6 | 15 | MPTP swell DR=>100;MPTP cs DR=6.1*
COc1ccc(CN2C(=O)C(CC(=O)NCc3cccc4ccccc34)CC(C(=O)N(C(C)C)C(C)C)=C2C)cc1 (stereo not given) | . | 6 | . | -1 | . | .
COc1ccc(-n2c(C)cc(C(=O)CN3C(=O)NC4(CCCc5sccc54)C3=O)c2C)cc1 (stereo not given) | -2 | 48 | -7 | 6 | -5 | .
O=C(c1cccc(NS(=O)(=O)c2ccccc2)c1)N1CCCC1 | 2 | -4 | -10 | -1 | -2 | .
COc1ccc(-c2coc3c(C(=O)NCc4ccc(OC)c(OC)c4)cccc23)c(C)c1 | . | 25 | . | 98* | . | 102*
N#CC1=C(N)SC(N)=C(C#N)C1c1ccoc1 | . | . | -16 | . | -1 | .
CN1CCN(c2nc(-c3ccccc3)c3cc(Cl)ccc3n2)CC1 | 1 | 10 | -18 | 63* | -3 | -6 | MPTP swell DR=17*;MPTP cs DR=77*
COc1cc2nc(Cl)nc(N3CCOCC3)c2cc1OC | -1 | -4 | -11 | 0 | 1 | .
CCOC(=O)c1c(/N=C/c2cccc(C)c2O)sc2c1CCN(C)C2 | -6 | 2 | 1 | 71* | 0 | -16
O=C(Nc1ccc(Br)cc1)Nc1ccccc1Cl | 21* | 7 | -14 | 78* | -7 | 103*
CC(C)C[C@H](NC(=O)c1nc[nH]c1C(=O)NC1CCN(C(=O)OC(C)(C)C)CC1)C(=O)OC(C)(C)C | -12 | 20 | -13 | -1 | -7 | .
Fc1ccc(/C=C\c2nccc3c2[nH]c2ccccc23)cc1 | 13* | 36 | 7 | 87* | -7 | 80*
NC(=O)c1c(-c2ccc(Cl)cc2Cl)csc1NC(=O)Cc1ccccc1 | -1 | -2 | -9 | 103* | . | 90*
O=C(Nc1ccc(F)cc1)c1ccc2ncsc2c1 | 0 | -3 | -15 | 0 | -1 | .
CC12CCC(CC1O)C2C(=O)O (stereo not given) | . | -7 | . | 0 | . | .
O=C(NC(c1cccnc1)C(F)(F)F)c1cc(COc2ccc3c(c2)CCCC3)on1 (stereo not given) | -3 | -56 | -7 | 100* | -7 | 86*
O=S(=O)(c1ccc(F)c(F)c1F)N1CCN(c2ncnc3sccc23)CC1 | -6 | 3 | . | 68* | -6 | 87*
CN(CC(=O)O/N=C(\N)c1ccc([N+](=O)[O-])cc1)S(=O)(=O)c1ccccc1 | 1 | 10 | -2 | -3 | -1 | .
O=C(Nc1ccc(F)cc1)Nc1ccc(S(=O)(=O)N2CCCC2)cc1 | 28* | 13 | . | 83* | -1 | 100*
Cc1nc2ccc(F)cc2cc1C(=O)Nc1ccc(Cl)c(Cl)c1 | -3 | -12 | -6 | 93* | . | 82*
FC(F)(F)Oc1ccccc1C(c1nnnn1C1CCCC1)N1CCN(C/C=C/c2ccccc2)CC1 (stereo not given) | . | 25 | . | 2 | . | .
O=C(CCO)c1ccc(O)cc1 | -1 | -6 | 3 | 0 | 0 | .
COC(=O)[C@@]1(Cc2ccc(F)cc2)[C@H]2c3cc(C(=O)N4CCCC4)n(C)c3C[C@H]2CN1C(=O)c1ccccc1 | . | 3 | . | 0 | . | .
CC(N=c1ccccn1C(=O)Nc1cccc(C(F)(F)F)c1)c1ccco1 (stereo not given) | -1 | 8 | -22 | 90* | -2 | 84*
